Structures are written as SMILES. This is part of a sample that, as a whole, favours compounds with a hit. Of some 83,000 tested, about 20% had one in any assay.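 Results are percent growth after 48 hours of single-concentration exposure. 100 means growth as in untreated cells, lower positive values show inhibition; negative values down to -100 show cell death.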 Unmarked numbers belong to inactive results. Calls of active or inactive are those of the source. The calls were made as follows: active = growth percent below 10; inactive = the rest.

Among the test systems are SK-MEL-2 melanoma; EKVX NSCLC; SN12C renal; UO-31 renal; TK-10 renal; ACHN renal; CAKI-1 renal; A498 renal; CCRF-CEM leukemia; MOLT-4 leukemia; SR leukemia; RPMI-8226 leukemia; OVCAR-8 ovarian; OVCAR-5 ovarian; OVCAR-4 ovarian; SK-OV-3 ovarian; IGROV1 ovarian; OVCAR-3 ovarian; HS 578T breast; NCI/ADR-RES ovarian.
Common to all, as to experiment: NCI-60 one-dose screen, 48 h (100 = growth as untreated, 0 = no growth, -100 = all killed)
Details in all cases: 10 µM unless noted

In the case of `CN(C)CCCNC(=O)c1cncnc1Nc1ccc(OCc2cccc(F)c2)c(Cl)c1`, the growth is -35.7% (active) with SK-MEL-2 melanoma; 62.8% in the test with EKVX NSCLC; 28.7% in the test with SN12C renal; -4.99% (active) with UO-31 renal; -71.7% (active) in the test with TK-10 renal; -36.8% (active) in the test on ACHN renal. Besides, the growth is -19.3% (active) in the test with CAKI-1 renal; -8.81% (active) in the test with A498 renal; -34.2% (active) with CCRF-CEM leukemia; -40.9% (active) in the test with MOLT-4 leukemia; -48.5% (active) in the test on SR leukemia; -14.6% (active) in the test with RPMI-8226 leukemia. The growth was 1.06% (active) in the test with OVCAR-8 ovarian; 36.1% in the test on OVCAR-5 ovarian; 25.7% in the test on OVCAR-4 ovarian; -24% (active) with SK-OV-3 ovarian; 1.4% (active) in the test on IGROV1 ovarian; 6.33% (active) in the test on OVCAR-3 ovarian. For the same compound, the growth in the test on HS 578T breast is -30% (active); with NCI/ADR-RES ovarian it was 43.3%.
Take `O=C1/C(=C\c2ccccn2)c2ccccc2N1c1c(Cl)cccc1Cl`: the growth with SK-MEL-2 melanoma was 48.8%; in the test with EKVX NSCLC, 27.2%; in the test on SN12C renal it was 18.1%; with UO-31 renal it was 16.8%; in the test on TK-10 renal, 52%; with ACHN renal, 19.6%. The growth with CAKI-1 renal is -1.37% (active); in the test with A498 renal, 21.3%; in the test on CCRF-CEM leukemia, 8.81% (active); in the test with MOLT-4 leukemia it was 3.48% (active); in the test with SR leukemia, -4.3% (active); in the test with RPMI-8226 leukemia, -12.5% (active). Also, the growth with OVCAR-8 ovarian was 4.47% (active); in the test with OVCAR-5 ovarian, 122%; with OVCAR-4 ovarian it was 3.21% (active); in the test on SK-OV-3 ovarian, 27.4%; with IGROV1 ovarian, 8.25% (active); in the test on OVCAR-3 ovarian, 27.4%. For the same compound, the values for the growth in the test on HS 578T breast and in the test with NCI/ADR-RES ovarian were 22.9% and -26.7% (active), respectively.
`O=C1C(Nc2ccccn2)=C(I)C(=O)c2ncccc21`: the growth is -53.7% (active) with SK-MEL-2 melanoma; -7.46% (active) in the test with EKVX NSCLC; -70.8% (active) in the test on SN12C renal; -97.7% (active) in the test on UO-31 renal; -21.4% (active) with TK-10 renal; -36.1% (active) in the test with ACHN renal. For the same compound, the growth in the test with CAKI-1 renal is 5.77% (active); in the test with A498 renal it was 68.2%; in the test with CCRF-CEM leukemia it was 3.29% (active); in the test with MOLT-4 leukemia it was -25.4% (active); in the test on SR leukemia, 2% (active); in the test on RPMI-8226 leukemia, -15.5% (active). Further, the growth with OVCAR-8 ovarian was -15.3% (active); with OVCAR-5 ovarian, -55.3% (active); in the test on OVCAR-4 ovarian, -53.3% (active); in the test with SK-OV-3 ovarian, -44.9% (active); with IGROV1 ovarian, -67.5% (active); in the test with OVCAR-3 ovarian, -48.4% (active). Moreover, the figures for the growth with HS 578T breast and with NCI/ADR-RES ovarian were -10.1% (active) and -7.85% (active), respectively.
In the case of `CCOc1ccc(-n2nc(C(=O)NCc3ccccc3OC)nc2-c2cc(OC)c(OC)c(OC)c2)cc1`, the growth was 41.5% with SK-MEL-2 melanoma; 41.3% with EKVX NSCLC; 39.7% in the test on SN12C renal; -2.66% (active) in the test on UO-31 renal; 46.5% with TK-10 renal; 19.6% in the test on ACHN renal. The growth in the test on CAKI-1 renal was 25.9%; in the test on A498 renal, 30%; with CCRF-CEM leukemia it was 39.7%; in the test on MOLT-4 leukemia it was 0.381% (active); with SR leukemia, 35.9%; with RPMI-8226 leukemia, 26.9%. Also, the growth was 43.7% in the test on OVCAR-8 ovarian; 74.2% with OVCAR-5 ovarian; 23.4% with OVCAR-4 ovarian; 67.1% in the test on SK-OV-3 ovarian; 43.7% in the test on IGROV1 ovarian; 49.4% with OVCAR-3 ovarian. Also, the growth with HS 578T breast was 55.1%; in the test with NCI/ADR-RES ovarian it was 27.8%.
As to `Nc1ccc(-c2csc(-n3[nH]c(=O)ccc3=O)n2)cc1`, the growth in the test with SK-MEL-2 melanoma was 109%; in the test on EKVX NSCLC, 88.4%; in the test with SN12C renal, 103%; with UO-31 renal, 84.1%; in the test with TK-10 renal it was 120%; in the test on ACHN renal, 99.5%. Besides, the growth is 94% with CAKI-1 renal; 103% in the test with A498 renal; 96.4% in the test on CCRF-CEM leukemia; 87.6% with MOLT-4 leukemia; 102% in the test with SR leukemia; 97.3% in the test on RPMI-8226 leukemia. Moreover, the growth was 101% in the test on OVCAR-8 ovarian; 108% with OVCAR-5 ovarian; 101% in the test on OVCAR-4 ovarian; 112% in the test on SK-OV-3 ovarian; 99% with IGROV1 ovarian; 113% with OVCAR-3 ovarian. For the same compound, the growth is 100% with HS 578T breast and 94.4% in the test with NCI/ADR-RES ovarian.
As to `COc1ccc(Oc2nc(Nc3ccc(N4CCOCC4)cc3)ncc2NC(=O)Nc2cc(OC)cc(OC)c2)cc1`, the growth was 17.8% in the test on SK-MEL-2 melanoma; 73.1% in the test on EKVX NSCLC; -12.7% (active) in the test on SN12C renal; 47.8% in the test with UO-31 renal; 28.4% with TK-10 renal; 17.4% in the test on ACHN renal. The growth was 16.3% with CAKI-1 renal; 9.34% (active) in the test on A498 renal; 65% with CCRF-CEM leukemia; 36.8% in the test on MOLT-4 leukemia; 50.7% in the test on SR leukemia; 54.3% in the test on RPMI-8226 leukemia. Further, the growth was 18.4% in the test with OVCAR-8 ovarian; 60.9% in the test with OVCAR-5 ovarian; 54.5% in the test on OVCAR-4 ovarian; 57.4% in the test on SK-OV-3 ovarian; 37.8% with IGROV1 ovarian; 18.3% with OVCAR-3 ovarian. Further, the figures for the growth in the test on HS 578T breast and in the test on NCI/ADR-RES ovarian were 36.2% and 80.8%, respectively.
In the case of `S=C(c1ccc2c(c1)OCO2)N1CCN(c2cccc(Cl)c2)CC1`, the growth in the test with SK-MEL-2 melanoma is 71.7%; in the test on EKVX NSCLC, 50.9%; with SN12C renal it was 50.7%; with UO-31 renal, 57.4%; with TK-10 renal it was 53.3%; in the test with ACHN renal, 34.6%. The growth in the test on CAKI-1 renal was 15.5%; in the test on A498 renal it was 33.3%; with CCRF-CEM leukemia it was 18.8%; in the test on MOLT-4 leukemia, 30.9%; in the test on SR leukemia it was 11.9%; with RPMI-8226 leukemia, 24.6%. In addition, the growth in the test on OVCAR-8 ovarian is 38.8%; with OVCAR-5 ovarian it was 44%; with OVCAR-4 ovarian, 46.3%; with SK-OV-3 ovarian, 20.6%; in the test on IGROV1 ovarian, 37%; in the test on OVCAR-3 ovarian, -33.7% (active). Moreover, the growth in the test on HS 578T breast is -1.66% (active); in the test on NCI/ADR-RES ovarian it was -13% (active).

(Values after PubChem BioAssay (NCI).)
